Here are results for 45 sequences from PMC10726135, “HNF4α isoforms regulate the circadian balance between carbohydrate and lipid metabolism in the liver”.

Over roughly 18,000 sequences, “log2 normalized intensity” has its median near 0.36; the highest 2% begin near 7.3. Only a selection was taken, and the highest values are over-represented in it overall.

The target in this test is T1, HNF4alpha8 (COS-7 nuclear extract) (Homo sapiens, UniProt P41235-5 1-452).
T1 sequence: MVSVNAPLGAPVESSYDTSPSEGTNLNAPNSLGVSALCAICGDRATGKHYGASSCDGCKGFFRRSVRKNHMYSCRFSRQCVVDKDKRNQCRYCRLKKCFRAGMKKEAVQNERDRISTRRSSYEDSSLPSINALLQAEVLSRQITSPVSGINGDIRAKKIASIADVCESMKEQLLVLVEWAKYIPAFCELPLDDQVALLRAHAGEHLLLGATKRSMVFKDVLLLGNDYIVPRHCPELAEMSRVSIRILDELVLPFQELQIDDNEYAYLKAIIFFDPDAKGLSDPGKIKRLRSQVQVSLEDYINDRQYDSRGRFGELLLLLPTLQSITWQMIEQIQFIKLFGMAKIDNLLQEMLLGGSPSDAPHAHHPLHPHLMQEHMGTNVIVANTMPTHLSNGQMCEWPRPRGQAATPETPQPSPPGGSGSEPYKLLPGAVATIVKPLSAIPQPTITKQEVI
As to the kind of experiment: protein-binding microarray; COS-7 nuclear extract on double-stranded Agilent 4x180k PBM; binding buffer, salt, pH and temperature not given in the material; high values mean tight binding. The following applies: chain copies: 2; label: 3' end of strand 1 on the slide; dsDNA, one strand shown. In short, it runs like this: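 Binding signal was defined as the normalized, background-corrected gProcessedSignal reported by Agilent software. It came from nuclear extracts of COS-7 cells transiently transfected with a human HNF4α isoform expression vector, applied to a custom Agilent SurePrint G3 4x180k array. That array held ~44,000 test sequences in quadruplicate as double-stranded ~60-nt oligonucleotides, and bound HNF4α was imaged at 2-µm resolution on an Agilent G2565CA scanner.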
With “GGGAGGAGGGCAACCTTTGAACTGGGTCTTGCCTAGGGAGATTAGAGTATCGGTCGA”, the binding signal was determined as 4.84 log2 normalized intensity. For “GCGTAGCCCAAAGGTCAGTCTGCAGCTAATGCCTAGGGAGATTAGAGTATCGGTCGA”, the binding signal turned out to be 3.36 log2 normalized intensity. “AAGTGACCCTGGTCTTTGCCCTTTCCTAGAGCCTAGGGAGATTAGAGTATCGGTCGA”: the binding signal came to 3.98 log2 normalized intensity. Under “CTTGTCTTATCAGCAGGGTCTTTTTGACCTGCCTAGGGAGATTAGAGTATCGGTCGA” stands 4.79 log2 normalized intensity. For the sequence “TTTTCCTTGGCTGTGCTGCCCTTTGCCCTTGCCTAGGGAGATTAGAGTATCGGTCGA”, the binding signal is 8.52 log2 normalized intensity. Under “GGGCCCAGGGTTCTCTGTGACCTTTGGAAGGCCTAGGGAGATTAGAGTATCGGTCGA” stands 9.36 log2 normalized intensity; under “CCTTTGCACCAGAGATAATATGCTTACTTAGCCTAGGGAGATTAGAGTATCGGTCGA”, 0.614 log2 normalized intensity. Regarding “AAAGCCACCCCTTTCTCCTCTCTTTCCATAGCCTAGGGAGATTAGAGTATCGGTCGA”, the binding signal came to 0.633 log2 normalized intensity. Next, “ATCTTATCAGCAAGGGCATTTGCGTAGGCTGCCTAGGGAGATTAGAGTATCGGTCGA”: -0.794 log2 normalized intensity; “TGAACTATTGAACCACCAGATAGAGCTTTTGCCTAGGGAGATTAGAGTATCGGTCGA”: 0.654 log2 normalized intensity. Next, “CTTTGGAACCTGCCCTCTGTCCCATGGTGTGCCTAGGGAGATTAGAGTATCGGTCGA”: 2.85 log2 normalized intensity; “TTAGGAGGATGACAAAGAGCAAGTGACCCTGCCTAGGGAGATTAGAGTATCGGTCGA”: 4.46 log2 normalized intensity. Under “AGTCCTGACCTTGGACTCTGCCCTTGGCCTGCCTAGGGAGATTAGAGTATCGGTCGA” stands 6.67 log2 normalized intensity; under “ATAATTCAGTTTCATTGCACTTTGCCCTCTGCCTAGGGAGATTAGAGTATCGGTCGA”, 9.39 log2 normalized intensity.

For the sequence “TTGTTTACTCATGTGGTCCTAAGACTAACCGCCTAGGGAGATTAGAGTATCGGTCGA”, the binding signal came to 0.432 log2 normalized intensity. With “TCATTGATGAGTGACCTTTGACCTCAGAGAGCCTAGGGAGATTAGAGTATCGGTCGA”, the binding signal was 10.5 log2 normalized intensity. Under “GCCCCTGGCTGGGCCCTGACCTCAAGTGACGCCTAGGGAGATTAGAGTATCGGTCGA” stands 2.6 log2 normalized intensity; under “GGAACCCCACCCCCACGCCCCCCAGCGGAAGCCTAGGGAGATTAGAGTATCGGTCGA”, 7.38 log2 normalized intensity.

Regarding “TTTTAAGGTCTGGCATTCTTTTTGACCTTTGCCTAGGGAGATTAGAGTATCGGTCGA”, the binding signal is 8.23 log2 normalized intensity.

As for “TATGTGCTCACTCCTGGGACAAGGACTTTGGCCTAGGGAGATTAGAGTATCGGTCGA”, the binding signal worked out at 3.11 log2 normalized intensity.

As for “AGATAGGACAGTGGTCTTTATGACTTGGGTGCCTAGGGAGATTAGAGTATCGGTCGA”, the binding signal is 1.4 log2 normalized intensity. Under “CCCCCGGCTCTACGCAAGTGGTACCTCCCGGCCTAGGGAGATTAGAGTATCGGTCGA” stands 2.76 log2 normalized intensity.

In the case of “GATAAAGCAGGTTGTACCTTGACCCAAGAAGCCTAGGGAGATTAGAGTATCGGTCGA”, the binding signal was 5.6 log2 normalized intensity. As to “GATAAGCGTATTTCAACCTTTGATCTATAAGCCTAGGGAGATTAGAGTATCGGTCGA”, the binding signal was 6.82 log2 normalized intensity. Next, “TGACTACCAGGTTCTGTACTTTGGAACCTGGCCTAGGGAGATTAGAGTATCGGTCGA”: 7.01 log2 normalized intensity; “CCCTTGGAATGTGACCTTAGACCCCTGAATGCCTAGGGAGATTAGAGTATCGGTCGA”: 6.49 log2 normalized intensity. Under “TTTGAAAGAAAGAGACCTTTACCCTGACCTGCCTAGGGAGATTAGAGTATCGGTCGA” stands 4.47 log2 normalized intensity; under “CCACTAGAGAGACCGTCCCTGGGTACAACTGCCTAGGGAGATTAGAGTATCGGTCGA”, 1.33 log2 normalized intensity; under “AAGGGTCAAGGGTCATTTGTTTTTACAGACGCCTAGGGAGATTAGAGTATCGGTCGA”, 6.77 log2 normalized intensity.

On to “GTCAAAAGGTGTATGTGGACTTTCAACTGCGCCTAGGGAGATTAGAGTATCGGTCGA”, for which the binding signal was 6.13 log2 normalized intensity. Consider “CAAGAGTGACCTTTGCTCCAGTTCCCAATAGCCTAGGGAGATTAGAGTATCGGTCGA”, for which the binding signal came out at 6.59 log2 normalized intensity. Next, “TAGGGAAAATAGTGACCCTGTCTCTCAGTCGCCTAGGGAGATTAGAGTATCGGTCGA”: 1.62 log2 normalized intensity; “TCTGATACATTGGACAACTGTACTTTGGACGCCTAGGGAGATTAGAGTATCGGTCGA”: 8.02 log2 normalized intensity; “TGCATGCAAAAAGGCTGACCTTTGACTCTCGCCTAGGGAGATTAGAGTATCGGTCGA”: 8.15 log2 normalized intensity. Turning to “CAACAGGTGTTAAAATAACGACCTTTGGGCGCCTAGGGAGATTAGAGTATCGGTCGA”, the binding signal is 6.57 log2 normalized intensity. Under “TCACAAAGGGCTGAGGTTAAAGTCCACATTGCCTAGGGAGATTAGAGTATCGGTCGA” stands 8.03 log2 normalized intensity; under “TTCTTTTTTTTTTTTTTTTTTTTTTGAGATGCCTAGGGAGATTAGAGTATCGGTCGA”, 3.08 log2 normalized intensity; under “GCATGACCTCAACTCTCAGTTTGGCTCTTAGCCTAGGGAGATTAGAGTATCGGTCGA”, 0.116 log2 normalized intensity. “CAATCCTGGAGAAGGAGCACCAATGACCTTGCCTAGGGAGATTAGAGTATCGGTCGA”: the binding signal is 4.02 log2 normalized intensity. As for “AGTCTAACTTTGGACTTTTATGTTAAGATCGCCTAGGGAGATTAGAGTATCGGTCGA”, the binding signal was found to be 2.93 log2 normalized intensity.

Turning to “CTAAGCAGCGAAGCTGTGTCAGGCATTGTAGCCTAGGGAGATTAGAGTATCGGTCGA”, the binding signal came to -0.633 log2 normalized intensity.

Take “CTGCTTCGGCCTTTGACCTCGTGATAACGAGCCTAGGGAGATTAGAGTATCGGTCGA”: the binding signal amounted to 5.83 log2 normalized intensity. As for “GACCTTTGACCTTTATACCTGTACGTTACTGCCTAGGGAGATTAGAGTATCGGTCGA”, the binding signal is 7.64 log2 normalized intensity. Under “GACTATTTTATTTTCCCCCTTTGAAGTCTGGCCTAGGGAGATTAGAGTATCGGTCGA” stands 3.2 log2 normalized intensity. Regarding “CCATGGTAAGAACTACAGTTGACCTTTGAAGCCTAGGGAGATTAGAGTATCGGTCGA”, the binding signal is 8.15 log2 normalized intensity.
